Screening data: PubChem BioAssay, several laboratories
Lmaj promast = Leishmania major promastigote growth inhibition; Leishmania major promastigotes, resazurin fluorescence viability; inhibition, % at 10 µM; 200,000 compounds, 9% hits; AID 1063; in the data active = inhibition above about 50%;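 note: promastigotes grown with compound for 44 hours at 28 °C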
RAM network inh = blocks the yeast RAM network. inhibition, % at 50 µM. AID 868. S. cerevisiae dse1pr::URA3 reporter, 5-FOA growth OD615, 2 d; analog-sensitive cbk1-as2 kinase mutant strain. 190,000 compounds, 1.8% hits;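 active = inhibition above a set limit, 3 SD over mean compound inhibition, cut at about 8.4% in these data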;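 note: 0% = DMSO-only wells with no growth and 100% = 10 µM 1-NA-PP1 full growth; inhibition rescues growth on 5-FOA so higher OD means more RAM inhibition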
WT yeast gro inh = growth inhibition of WT yeast, mitochondrial fusion screen; inhibition, % at 10 µM; mitochondrial fusion phenotypic screen, WT strain; AID 1362; 190,000 compounds, 2.1% hits; in the data active = inhibition above about 58%; tested in S. cerevisiae
CHOP inhibitor = inhibitors of CHOP induction in ER stress response. inhibition, % at 10 µM. CHO-K1 CHOP-promoter luciferase, tunicamycin-induced, 15-18 h. 220,000 compounds, 3.8% hits;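 active = compounds that reduced the stress-induced luciferase reporter signal by more than about 70% of percent inhibition, limit read from the data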;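 note: 0% = tunicamycin plus vehicle and 100% = wells without tunicamycin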
Numbers without * were called inactive; . = no result shown. Sampled rows, rich in hits. Any-hit rate of the full collection: about 13%.

SMILES	Lmaj promast	RAM network inh	WT yeast gro inh	CHOP inhibitor
O=C(Nc1ccc(C(F)(F)F)cc1Cl)c1ccc(Cn2cc(Br)cn2)o1	-8	8	13	73*
O=C(CNC(=O)c1ccc(S(=O)(=O)N2CCCC2)cc1)N/N=C/c1ccc(Cl)cc1Cl	69*	3	6	45
COC(=O)c1ccc(CN2CCN(C3CCCCC3)C(CCO)C2)cc1 (stereo unspecified)	54*	1	-10	10
NC(=O)C1CCN(CCC(=O)Nc2ccc3c(c2)CCC3)CC1	80*	2	-9	9
Cc1ccc(NC(=O)CCC(=O)OCc2ccc(Br)cc2)cc1	-3	2	-7	52
OCC1(CCOc2ccccc2)CCN(CCCn2cccn2)CC1	81*	0	-1	6
CCC(NC(=O)c1ccccc1NC(=O)c1ccccc1)C(=O)OC (stereo unspecified)	11	0	77*	5
COCCn1c(=NC(=O)c2cc(-c3cccs3)nc3ccccc23)sc2cc(S(N)(=O)=O)ccc21	41	5	12	34
Oc1ccc(N=Nc2ccc3c(c2)OCCO3)c2cccnc12	100*	6	8	0
CCN(CC(=O)Nc1ccc(C(C)=O)cc1)CC(=O)Nc1ccccc1C(F)(F)F	13	2	-7	-6
COc1ccc2c(c1OC)C(=O)OC2Nc1nc(-c2cc3cc(Br)ccc3oc2=O)cs1 (stereo unspecified)	.	.	.	71*
Cc1cc(N2CCN(c3ccc(F)cc3)CC2)nc2cc(O)ccc12	1	0	25	82*
Cc1ccc(C(=O)Nc2nnc(-c3ccco3)o2)cc1	12	0	17	32
CCN(CC)S(=O)(=O)c1ccc2c(c1)nc(CCC(=O)Nc1ccc(N3CCOCC3)cc1)n2C	-1	3	12	2
O=[N+]([O-])c1ccccc1/C=C/C=N/Nc1ccc(S(=O)(=O)Nc2ccc(Cl)cc2)cc1[N+](=O)[O-]	67*	4	3	44
CC1CCCN(CC(=O)Nc2ccc(S(=O)(=O)NC3CCCCC3)cc2)C1 (stereo unspecified)	32	0	98*	58
O=C(CCc1ccccn1)N1CCCC(CNS(=O)(=O)c2cccs2)C1 (stereo unspecified)	-2	-1	-16	-5
NCCCC[C@@H]1NC(=O)c2cc([N+](=O)[O-])cc(I)c2SC[C@@H](C(=O)NCC(N)=O)NC(=O)CNC1=O	-6	2	8	-3
Cc1nn(C(C)(C)C)c(OC(=O)c2ccc3c(c2)OCO3)c1S(=O)(=O)c1ccccc1	25	5	44	18
COc1ncnc2c1oc1nc(C(C)C)c3c(c12)CC(C)(C)OC3	10	3	-1	32
Cc1ccc(C)c(N2CCN(C(=O)Cc3ccc(-n4c(=O)[nH]c5ccsc5c4=O)cc3)CC2)c1	51*	0	-9	-22
COc1ccc(-c2[nH]c(-c3cc(OC)c4c(c3)OCO4)nc2-c2ccccc2)cc1	89*	0	63*	12
COc1ccccc1C(=O)C1CCCN(Cc2cn[nH]c2C2CCCCC2)C1 (stereo unspecified)	13	1	4	18
Cc1ccc(C(=O)Nc2cc3ccccc3oc2=O)cc1	-6	4	31	104*
CCN(CC)S(=O)(=O)c1cccc(C(=O)NCCCn2ccnc2)c1	.	.	.	15
SMILES	Lmaj promast	RAM network inh	WT yeast gro inh	CHOP inhibitor
CN(C)/N=C/c1ccc(Sc2ccc([N+](=O)[O-])cc2[N+](=O)[O-])o1	-4	4	7	-90
Cc1ccc2c(c1)N(Cc1ccc3c(c1)OCO3)C(=O)C(C)O2 (stereo unspecified)	2	3	-7	-5
CCCc1ccc(NS(=O)(=O)c2c(C)oc(C)c2C(=O)OC)cc1	.	.	.	58
Cc1cc(C)cc(C(=O)N2CCN(c3ccccn3)CC2)c1	-4	0	-6	-18
Cc1cc(C)n(-c2nnc(NCc3ccc(Cl)cc3)nn2)n1	91*	4	18	28
CC12CCC(C(=O)Nc3ccccc3Cl)(C(Br)C1=O)C2(C)C (stereo unspecified)	0	2	1	-17
COc1ccc(Cl)cc1-c1nc(-c2ccc(NC(=O)c3cccs3)cc2)no1	65*	1	0	-1
Cc1ccc(CN2CCc3c(OCC(=O)Nc4cccc(C)c4C)cccc3C2=O)cc1	97*	1	11	27
O=C(CSc1ncnc2nc[nH]c12)Nc1nnc(SCc2ccc(Cl)c(Cl)c2)s1	-3	3	19	53
O=C(Nc1cccc(C(=O)N2CCN(Cc3ccccc3)CC2)c1)c1ccccc1	75*	0	7	23
CC(C)(C)n1nnnc1C(c1cccs1)N(Cc1cccnc1)Cc1ccccc1Cl (stereo unspecified)	100*	0	74*	6
CCN(CC)c1ccc(N=Cc2ccccc2[N+](=O)[O-])cc1	12	1	3	50
